This note sets out measurements from PubChem BioAssay (NCATS).

Each structure is given as a SMILES string. Values joined by “and” are separate entries in the source; they are usually repeats but may differ in a detail not shown here. Equal values may be shown once. Records with an inconclusive call do not appear. A number with no mark means an inactive call. Active and inactive are the calls of the source. Calls come from the whole dose curve; as a rule, active = well fitted inhibition curve with a large enough effect; inconclusive = small, poorly fitted or top-dose-only effect; inactive = flat fitted curve, though single readings scatter.
% is set by controls: 0 for no effect and ±100 for the full control effect.

In the test the test system is CRL-7250. As to the kind of experiment: Cytotoxic Profiling of Annotated Libraries Using Quantitative High-Throughput Screening (AID 1296008). Note: nearly all actives have a fitted effect of over 60% in size. To be noted: Five cell lines viability, CellTiter-Glo ATP luminescence, 48-72 h; max response: stronger effect = lower value. The method, boiled down: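 Compounds were pin-transferred onto cells and incubated 48 or 72 hr at 37 degree Celsius, 95% humidity. CellTiter-Glo was added, plates sat 10 min at room temperature, then ATP-coupled luminescence was imaged as the viability read-out.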
Turning to `CN1CCC(COc2cnc(-c3cccc(Cn4nc(-c5cccc(C#N)c5)ccc4=O)c3)nc2)CC1`, the molecule was classed as inactive. On to `C[C@@]1(c2cc(-c3cncnc3)c(F)cc2F)CCSC(N)=N1`, for which the max response is 3.38% and -17.5%.

With `C[C@H](c1ccc(F)cc1CCCC(=O)O)N(c1cc(F)ccc1F)S(=O)(=O)c1ccc(Cl)cc1`, the max response is -0.7% and -8.45%.

As to `COc1ccc(-c2cc(=O)c3c(O)cc(O[C@@H]4O[C@H](CO[C@@H]5O[C@@H](C)[C@H](O)[C@@H](O)[C@@H]5O)[C@@H](O)[C@H](O)[C@@H]4O)cc3o2)cc1O`, the max response was -4.94%. As to `COC(=O)N1CCN(Cc2cccc(NC(=O)Nc3ccc(C)nc3)c2F)CC1`, the max response is -17.2% and the call was inactive.

Turning to `Cc1cnc(-c2cc(N3CCN(C(=O)CCS(C)(=O)=O)CC3)ncc2Cl)c(C)c1`, the max response is 2.67% and the molecule was called inactive.

`NC(=O)c1ccc(N(C(N)=O)c2c(F)cccc2F)nc1-c1ccc(F)cc1F`: the max response was -5.46% and 0.374%.
